Hit rate of the full screen: of about 5,500 compounds, about 2,000 (36%) were called active. About 18% were inconclusive and are not listed. Rule as the data show it: active = normalized growth mostly below about 0.91 (no sharp cut-off); inconclusive = no clear call, values can overlap the other calls; inactive = mostly above about 0.92. This is one part of the list.
Assay: chemical genetic growth profiling, strain panel (AID 1159580);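 also: tested at 20 µM; growth read once vehicle control cultures reached saturation at 30 °C; 1 = growth at the plate median or of vehicle wells; lower values mean less growth of the strain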
Conditions: growth OD
[1] = S. cerevisiae deletion strains, locus YGR078C, strain PAC10, stronger effect = lower value
[2] = S. cerevisiae deletion strains, locus YJR075W, strain HOC1, stronger effect = lower value
[3] = S. cerevisiae deletion strains, locus YMR307W, strain GAS1, stronger effect = lower value
[4] = S. cerevisiae deletion strains, locus YNL153C, strain GIM3, stronger effect = lower value
[5] = S. cerevisiae deletion strains, locus YNL322C, strain KRE1, stronger effect = lower value
[6] = S. cerevisiae deletion strains, locus YPL241C, strain CIN2, stronger effect = lower value

Measured: normalized growth

CC(C)(Sc1ccc(CCN(CCCCC2CCCCC2)C(=O)NC2CCCCC2)cc1)C(=O)O
inactive: S. cerevisiae deletion strains, locus YAL040C, strain CLN3, stronger effect = lower value 1.06 | S. cerevisiae deletion strains, locus YCL061C, strain MRC1 (second series), stronger effect = lower value 0.994 | S. cerevisiae deletion strains, locus YDR363W, strain ESC2, stronger effect = lower value 1.01 | S. cerevisiae deletion strains, locus YER002W, strain NOP16, stronger effect = lower value 1.01 | [1] 1.03 | [2] 1.01 | [3] 0.994 | [4] 0.986 | S. cerevisiae deletion strains, locus YNL175C, strain NOP13, stronger effect = lower value 1.01 | S. cerevisiae deletion strains, locus YNL197C, strain WHI3, stronger effect = lower value 1.02 | S. cerevisiae deletion strains, locus YNL224C, strain SQS1, stronger effect = lower value 1 | [5] 0.994 | S. cerevisiae deletion strains, locus YOR083W, strain WHI5 (second series), stronger effect = lower value 0.98 | [6] 1

CC(C)(C)S(=O)(=O)/C(C#N)=C/c1ccc(F)cc1F
inactive: S. cerevisiae deletion strains, locus YAL013W, strain DEP1, stronger effect = lower value 0.995 | S. cerevisiae deletion strains, locus YBR229C, strain ROT2, stronger effect = lower value 0.999 | S. cerevisiae deletion strains, locus YDL101C, strain DUN1, stronger effect = lower value 1 | S. cerevisiae deletion strains, locus YDL134C, strain PPH21, stronger effect = lower value 1.01 | S. cerevisiae deletion strains, locus YDR150W, strain NUM1, stronger effect = lower value 0.947 | S. cerevisiae deletion strains, locus YEL061C, strain CIN8, stronger effect = lower value 1.02 | [1] 0.999 | S. cerevisiae deletion strains, locus YHR030C, strain SLT2, stronger effect = lower value 1.08 | S. cerevisiae deletion strains, locus YHR087W, strain rtc3, stronger effect = lower value 1.01 | S. cerevisiae deletion strains, locus YJL187C, strain SWE1, stronger effect = lower value 1 | S. cerevisiae deletion strains, locus YJR043C, strain POL32, stronger effect = lower value 1.01 | [2] 0.987 | S. cerevisiae deletion strains, locus YKL190W, strain CNB1, stronger effect = lower value 1.02 | S. cerevisiae deletion strains, locus YLR039C, strain RIC1, stronger effect = lower value 0.962 | S. cerevisiae deletion strains, locus YLR058C, strain SHM2 (second series), stronger effect = lower value 0.987 | S. cerevisiae deletion strains, locus YLR085C, strain ARP6, stronger effect = lower value 1.06 | S. cerevisiae deletion strains, locus YLR262C, strain YPT6, stronger effect = lower value 0.954 | S. cerevisiae deletion strains, locus YML094W, strain GIM5, stronger effect = lower value 1.03 | S. cerevisiae deletion strains, locus YMR219W, strain ESC1, stronger effect = lower value 0.989 | S. cerevisiae deletion strains, locus YMR263W, strain SAP30, stronger effect = lower value 0.977 | [3] 1.01 | S. cerevisiae deletion strains, locus YNL128W, strain TEP1, stronger effect = lower value 1.01 | [4] 1.01 | S. cerevisiae deletion strains, locus YNL298W, strain CLA4 (second series), stronger effect = lower value 1.03 | [5] 0.994 | S. cerevisiae deletion strains, locus YNR030W, strain Alg12, stronger effect = lower value 1.01 | S. cerevisiae deletion strains, locus YPL055C, strain LGE1, stronger effect = lower value 0.919 | [6] 1.03 | S. cerevisiae deletion strains, locus YPR135W, strain CTF4, stronger effect = lower value 1.05 | S. cerevisiae strains, strain wild type, stronger effect = lower value 1.03

Source: PubChem BioAssay AID1159580 (chemical genetic matrix, 2015)
